Shown is part of a subset that was picked to be rich in hits.
VDR inhibitor: vitamin D3 receptor (human) inhibition; P11473; VDR-SRC2-3 peptide fluorescence polarization, 2 h; 0.93% of 400,000 active; Potency, µM, for the others: max response, negative = inhibition, usual class: inhibitors; AID 504847; also: % is scaled to controls: 0 for no effect and ±100 for the full control effect
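Measured by FP: displacement of SRC2-3 coactivator peptide from VDR by library compounds, following a two-hour ambient incubation.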
G9a inh: G9a (human) methyltransferase inhibition | Q96KQ7 | G9a H3K9 monomethylation, AlphaScreen, 2 h | Potency, µM (titrated, usually from 102 µM), for inactives: at the top dose activity, negative = inhibition, usual class: inhibitors | 8.8% of 350,000 active | AID 504332; also: % is scaled to controls: 0 for no effect and ±100 for the full control effect; nearly all actives have a fitted effect of over 75% in size
Target sequence (Q96KQ7 913-1193 limits assumed): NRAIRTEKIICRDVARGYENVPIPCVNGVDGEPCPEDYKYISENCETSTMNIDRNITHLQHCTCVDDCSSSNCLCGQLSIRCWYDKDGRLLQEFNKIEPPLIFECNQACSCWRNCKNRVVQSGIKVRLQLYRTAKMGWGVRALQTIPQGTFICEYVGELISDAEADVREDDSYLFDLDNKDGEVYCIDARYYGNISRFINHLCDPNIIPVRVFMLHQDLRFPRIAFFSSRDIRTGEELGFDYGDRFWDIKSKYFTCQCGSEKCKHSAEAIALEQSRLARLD
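Step 1: enzyme (final 20 nM) with compound, 15 min RT. Step 2: substrate peptide 500 nM and SAM 20 uM, 2 h RT. Step 3: anti-H3K9me1 antibody and AlphaScreen beads, 10 min, then plate read.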
GRP78 ERSR act: inducers of ER stress response in human glioma cells; U87-MG GRP78 promoter luciferase reporter, 16 h; Potency, µM, without a hit: at the highest dose activation, actives largely listed as activators; 0.02% of 420,000 active; also: series mostly up to about 76 µM; % of control where 0% means no effect; nearly all actives have a fitted effect of over 35% in size
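Stably transfected U87-MG human glioma cells carrying a GRP78-based luminescent sensor were seeded at 1000 cells/well, pin-dosed with compounds and incubated 16 h. Luciferase reagent was then added, and end-point luminescence was read after 10 min at room temperature.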
Sfp PPTase inh: Sfp phosphopantetheinyl transferase inhibition; Q9F4F7; Potency, µM, without a hit: largest response in the series, negative = inhibition, hits mostly inhibitors; 3.5% of 310,000 active; Biochemical Sfp PPTase activity, qHTS; AID 1490;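 also: the enzyme is Sfp with the accession as filed and its product quenches rhodamine fluorescence; 0% = enzyme reaction without inhibitor and -100% = no enzyme wells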
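Compounds were incubated with enzyme (final 15 nM) for 15 min at room temperature before substrate addition started the reaction. Fluorescence at 525 nm excitation, 598 nm emission was recorded immediately and after 30 minutes.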
12-LOX inh: blocks human arachidonate 12S-lipoxygenase; 1.1% of 580,000 active; Potency, µM (doses to about 108 µM), for inactives: at the top dose activity change, negative = inhibition, most hits filed as inhibitors; purified 12hLO, xylenol orange hydroperoxide absorbance; also: % is scaled to controls: 0 for no effect and ±100 for the full control effect
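Purified human 12hLO (150 nM final) in 25 mM Hepes, 0.01% Triton X-100, pH 7.0 was preincubated 15 min at room temperature with compound. Then 40 uM arachidonic acid was added, 30 min. Hydroperoxide was read by Fe-XO absorbance ratio 573/405 nm.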
An asterisk follows results filed as active; ? = inconclusive; · = no result given; ! = not confirmed by another sample; [ ] = another dose, or the depositor's remark. Calls follow the shape of the dose curve; as a rule, active = well fitted curve in the direction sought with a large enough effect; inconclusive = small, poorly fitted or top-dose-only effect, or another doubt; inactive = no such curve, though single readings can be large; an effect the other way counts as inactive or inconclusive. Potency is read from the fitted curve at half-maximal effect.

SMILES | VDR inhibitor | G9a inh | GRP78 ERSR act | Sfp PPTase inh | 12-LOX inh
O=C(O)Cc1sc(Nc2ccccc2)nc1-c1ccc(Cl)cc1 | 3.6% | 17.8µM* | 4.5% | ? | ?
Cc1ccc(-n2c(-c3c(-c4ccccc4)noc3C)n[nH]c2=S)cc1 | -13.0% | 0.562µM* | -4.8% | -6.4% | -13.3%
CN1CCc2c(sc(/N=C/c3ccco3)c2C(N)=O)C1 | ? | ? | 2.0% | 9.8% | 119.0%
Cc1ccc(-c2csc(N3CCN(c4cc5c(cc4Cl)nc(C(C)N)n5CCCO)CC3)n2)cc1 (stereo unspecified) | -0.5% | 13.3% | -5.3% | -4.9% | -3.2%
Cc1ccc(C2Cn3cnc(C(=O)N4CCC(C(=O)NCCC5=CCCCC5)CC4)c3CO2)cc1 (stereo unspecified) | · | · | · | · | 49.8%
O=C(C1=C(c2ccccc2)C(=O)c2ccccc2C1=O)c1ccccc1 | -17.9% | 35.5µM* | -9.8% | -8.6% | -6.9%
CCNC(=O)C1Cc2cc(S(=O)(=O)N(CC)CC)ccc2N1C(C)=O (stereo unspecified) | · | · | · | · | -5.6%
CCOC(=O)CSC1=Nc2ccccc2C2=NC(CC(=O)NCc3cccs3)C(=O)N12 (stereo unspecified) | -7.0% | -3.6%[12.7 µM] | -6.3% | 3.8% | ?
CC1(C)CC(=O)C(CC2CCCCC2=O)C(=O)C1 (stereo unspecified) | -9.5% | 31.1%[59 µM] | -10.9% | 12.0% | 107.3%
COc1ccc(NCc2ccc([N+](=O)[O-])s2)cc1 | 11.9% | 7.94µM* | 2.6% | -25.0% | ?
CCN1C(=O)/C(=C2\SC(=S)N(CCCOC)C2=O)c2ccccc21 | -8.6% | -2.4%[12.7 µM] | -3.3% | 13.4% | -6.0%
C/C(CC(=O)Nc1ccc(N(C)C)cc1)=N\NC(=O)c1ccncc1 | -19.1% | 35.5µM* | 3.1% | -5.4% | 16.3%
COc1ccc(C(=O)CSC2=NS(=O)(=O)c3cc(Cl)ccc3N2)cc1 | 22.2% | 56.2µM* | -2.3% | · | ?
O=C(Nc1ccc(Cl)c(S(=O)(=O)N2CCCC2)c1)c1nn(CCO)c(=O)c2ccccc12 | -3.3% | 50.1µM* | -0.2% | · | 3.7%
CCN(CC)c1ccc(/C=N/Nc2nn[nH]n2)cc1 | -26.8% | ? | -11.1% | 39.8µM* | 7.2%
CN1C(=O)c2oc3ccccc3c(=O)c2C1c1ccncc1 (stereo unspecified) | 79.4µM* | 8.91µM* | -5.4% | ? | ·
Cc1nc(CC(=O)NCc2ccc3[nH]c(-c4ccc(F)cc4)c(C)c3c2)cs1 | · | · | · | · | 58.6%
CCOC(=O)c1cc(-c2ccccc2)nn1Cc1cc(CC)no1 | -5.8% | 20.9%[2.33 µM] | 0.9% | · | -119.1%
O=C(O)Cc1sc(Nc2ccc(F)cc2)nc1-c1cccs1 | ? | 8.91µM* | 3.0% | 22.4µM* | ?
C/C(CCN1CCc2nc(-c3ccccc3)c(-c3ccccc3)cc2C1)=N\O[C@H](C)c1cn([C@H](CO)Cc2ccccc2)nn1 | · | 50.1µM* | · | 3.5% | ·
CCOc1cc(C(=O)Nc2nc(C)cs2)ccc1OCc1ccncc1 | · | · | · | · | 11.4%
N#Cc1c(N)sc(=S)c2c1CCCC2 | -10.0% | 7.08µM* | -3.3% | 31.6µM* | 0.0%
Cc1ccc(S(=O)(=O)Nc2nnc(CC(C)(C)C)s2)cc1 | -25.4% | 35.5µM* | -1.7% | 79.4µM* | -17.2%
COc1cc(CC(=O)NC(C)c2cccs2)cc(OC)c1OC (stereo unspecified) | · | · | · | · | -8.7%
O=C(Oc1ccc(C(=S)N2CCOCC2)cc1)c1cccc(Cl)c1 | -18.6% | 44.7µM* | -7.5% | 39.8µM* | 15.8%
Cc1ccc(NS(=O)(=O)c2ccc3[nH]c(=O)oc3c2)c(C)c1 | ? | 6.5% | 4.3% | 9.4% | 50.1µM*!
CC(C)Oc1cccc(C(=O)NC(=S)Nc2cccc(C(F)(F)F)c2)c1 | -16.1% | · | -6.6% | -13.8% | ?
CC(C)(C)NC(=S)NCc1ccco1 | 8.3% | 79.4µM* | -4.2% | 3.55µM* | ?
O=C(Nc1cccnc1)c1cccs1 | 8.1% | -15.5%[12.7 µM] | -3.6% | 14.5% | 0.0%
COc1ccccc1CC(=O)OCC(=O)N1CCN(c2ccc(F)cc2)CC1 | -14.3% | · | -4.1% | · | 1.3%

Assay outcomes deposited in PubChem by National Center for Advancing Translational Sciences (NCATS).
